Data reported in PubChem BioAssay (NCI).
About 83,000 compounds went through this panel and 20% of them were active in at least one assay; those are over-represented in the sample as a whole.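 How to read the values: 0–100, growth inhibition (40 = 60% inhibited); 0, no net growth; -100 to 0, cell death (-40 = 40% of starting cells died; -100 = all dead).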 Unmarked numbers belong to inactive results. Active and inactive are the calls of the source.

System: SNB-75 CNS
Experiment: NCI-60 one-dose screen, 48 h (100 = growth as untreated, 0 = no growth, -100 = all killed)
Settings: 10 µM
Procedure: Growth inhibition of the SNB-75 human tumor cell line is measured as a screen for anti-cancer activity. Cells are grown in 96 well plates and exposed to the test compound for 48 hours. Compounds are tested at a single concentration, which is 10^-5 M for most compounds. The reported endpoint is percent growth (GI% or GIPRCNT), where numbers from 0 - 100% represent growth inhibition, and numbers from -100% - 0 represent cell death. For example, a value of 40 represents 60% growth inhibition. A value of 0 means no net growth occurred over the course of the experiment. A value of -40 indicates 40% of cells at the beginning of the experiment died by the end of the experiment. A value of -100 means all cells are dead at the end of the experiment.
NCI-60 Human Tumor Cell Lines Screen was performed using the standard one-dose NCI protocol, which is described in more detail at https://dtp.cancer.gov/discovery_development/nci-60/default.htm.
Compounds with GIPRCNT values below 10 were considered active. Activity score was based on GIPRCNT using the following formula: […]
Score is 0 for GIPRCNT values of 100 or above, 50 for GIPRCNT values of 0, and 100 for GIPRCNT values of -100.

| Structure (SMILES) | growth |
| --- | --- |
| Cc1ccc2sc3c(c2c1)Oc1nc[nH]c(=O)c1C3c1cccc(F)c1 (stereo not given) | 84.2% |
| COc1ccc(C(=O)COc2ccc(NC(=O)Nc3ccccc3)cc2)cc1 | 87.9% |
| COc1cccc(C(=O)CSc2nc(-c3ccc(OCc4ccccc4)c(OC)c3)c(C#N)c(=O)[nH]2)c1 | 87.7% |
| C#C[C@]1(O)CC[C@H]2[C@@H]3CC=C4c5sc(Nc6cc(C)cc(C)n6)nc5CC[C@]4(C)[C@H]3CC[C@@]21C | 33.9% |
| CC(C)(C)c1cc(/C=C2\S/C(=N/c3ncn[nH]3)NC2=O)cc(C(C)(C)C)c1O | 19.3% |
| COc1cccc(O)c1/C=C1\SCc2cc3c(OC)cccc3[o+]c21 | 115% |
| Cc1cc(N=C2NC(=O)/C(=C/c3cc(C(C)(C)C)c(O)c(C(C)(C)C)c3)S2)n[nH]1 | 1.49% (active) |
| CCOc1ccc(/C=N/NC(=O)Cn2nc(Cc3ccc(OC)cc3)c3onc(C)c3c2=O)cc1 | -39.9% (active) |
| Nc1nnc(-c2c[nH]c3ncc(Br)cc23)c(-c2c[nH]c3ccc(Br)cc23)n1 | 43.4% |
| COc1cc(Nc2nc(O)c(/C=C3\C=Nc4ccccc43)s2)cc(OC)c1OC | -63.8% (active) |
| Cn1cc(-c2nc(N)nnc2-c2c[nH]c3ccccc23)c2cc(Br)cnc21 | 2.04% (active) |
| Cc1ccc2c(c1)C(=O)/C(=C/c1ccc([N+](=O)[O-])cc1)S2 | 81.3% |
| O=[N+]([O-])c1cccc(-c2nnc3c(/C=C/c4ccccc4O)nc4ccccc4n23)c1 | 102% |
| CCOC(=O)c1ccc(NC(=O)CSC(CC(=O)c2sc(Nc3ccccn3)nc2C)c2ccccc2F)cc1 (stereo not given) | -3.07% (active) |
| O=C1NC(=S)S/C1=C\c1cn(-c2ccccc2)nc1-c1ccc([N+](=O)[O-])cc1 | 34.5% |
| Cc1cc(N=C2NC(=O)S/C2=C\c2ccc(F)cc2)n[nH]1 | 2.65% (active) |
| O=C(CSc1nc2ccccc2c(=O)n1-c1ccc(Cl)cc1)Nc1ccc(-c2nc3ccc([N+](=O)[O-])cc3[nH]2)cc1 | 34.4% |
| Cc1ccc(COc2ccc(NC(=O)Nc3ccc(Cl)c(C(F)(F)F)c3)cc2)cc1 | 72.4% |
| O=C(CC(=O)Nc1ccc(Oc2ncnc3scc(Nc4n[nH]c(=S)s4)c23)cc1)Nc1ccc(Cl)cc1 | 87.7% |
| Cn1cc(/C=C(/SS/C(=C/c2cn(C)c3cccc(C(=O)O)c23)C(=O)O)C(=O)O)c2c(C(=O)O)cccc21 | 88.8% |

| Structure (SMILES) | growth |
| --- | --- |
| CCOC(=O)C1=C(N)N(c2ccc(C)cc2)C2=C(C(=O)CC(C)(C)C2)C1c1ccccc1Br (stereo not given) | 87.2% |
| O=C(CC(=O)Nc1ccc(Oc2ncnc3scc(Nc4n[nH]c(=S)s4)c23)cc1)Nc1ccc(Br)cc1 | 95.6% |
| COc1ccc(C2c3sc4ccc(C)cc4c3Oc3nc[nH]c(=O)c32)cc1 (stereo not given) | 45.8% |
| O=C1S/C(=C\c2ccc([N+](=O)[O-])cc2)C(=O)N1CCN1CCCCC1 | 104% |
| COc1ccc(C2c3sc4ccc(C)cc4c3Oc3nc(N)nc(N)c32)cc1 (stereo not given) | 70.9% |
| O=C(CN1CCN(c2ncnc3c2cnn3-c2ccccc2)CC1)Nc1ccc(Cl)cc1 | 69.7% |
| Cc1ccc2c(c1)C(=O)/C(=C/c1c[nH]c3ccccc13)S2 | 41.1% |
| O=C(Nc1ccc(OCc2ccc(F)cc2)cc1)Nc1ccc(Cl)c(C(F)(F)F)c1 | 21% |
| C#C[C@]1(O)CC[C@H]2[C@@H]3CC=C4c5sc(Nc6ccc(C(F)(F)F)cn6)nc5CC[C@]4(C)[C@H]3CC[C@@]21C | 28.5% |
| O=C(c1ccc(Cl)cc1)C(c1c[nH]c2ccccc12)c1c[nH]c2ccccc12 | 31.9% |
| CC1(C)CC[C@]2(C(=O)O)CC[C@]3(C)C(=CCC4[C@@]5(C)C[C@@H](O)[C@@H]6OC(c7cccc(F)c7)OC[C@@]6(C)C5CC[C@]43C)C2C1 (stereo not given in full) | 81.6% |
| CCn1c(SCC(=O)Nc2ccc(-c3nc4ccccc4[nH]3)cc2)nc2ccccc2c1=O | -94.2% (active) |
| CC1[C@H]2[C@H](C[C@H]3[C@@H]4CC=C5c6sc(Nc7cccc(Cl)n7)nc6CC[C@]5(C)[C@H]4CC[C@@]32C)O[C@]12CC[C@@H](C)CO2 (stereo not given in full) | 127% |
| COc1ccc(-n2c(SCC(=O)NNS(=O)(=O)c3ccccc3)nc3ccc(Cl)cc3c2=O)cc1 | 98.7% |
| Cn1cc(-c2cc(N)n3nc(-c4cn(C)c5ccccc45)cc3n2)c2cc(F)ccc21 | -67% (active) |
| O=C(Nc1ccc(Oc2ncnc3scc(Nc4n[nH]c(=S)s4)c23)cc1)C1(C(=O)Nc2cccc(C(F)(F)F)c2)CC1 | 104% |
| COc1ccc(Cc2nn(CC(=O)N/N=C/c3ccc(Br)cc3)c(=O)c3c(C)noc23)cc1 | -30.1% (active) |
| COc1cc2oc(-c3cccc(C(=O)Nc4ccc(Cl)cc4)c3)cc(=O)c2c(OCCNC(=O)[C@@H](N)CO)c1OC | 121% |
| Fc1ccc(/C=C/c2nc3ccccc3n3c(-c4ccc(Cl)cc4)nnc23)cc1 | 86.8% |
| C#C[C@]1(O)CC[C@H]2[C@@H]3CC=C4c5sc(Nc6ccc(N(C)C)cc6)nc5CC[C@]4(C)[C@H]3CC[C@@]21C | 33.8% |
